Shown are actives, neighbours in structure and some others; about 3.6% of the full set was active somewhere.
D1 PAM – Potentiators of Human D1 Dopamine Receptor: qHTS; D(1A) dopamine receptor (Homo sapiens), P21728; HEK293 TREx D1 cells, calcium flux, dopamine EC20 potentiation; potentiation, % at 10 µM; actives 0.036% (n = 360,000); AID 504651, 2011; in the data active = potentiation above about 30%; note: 0% is about no effect
LDHA inh – qHTS assay for inhibitors of human lactate dehydrogenase; L-lactate dehydrogenase A chain (Homo sapiens), P00338; purified LDHA, NADH/diaphorase-resazurin fluorescence; active compounds read low; actives 0.15% (n = 480,000); AID 1347041, 2019; activity change, % (values are at about 110 or 230 µM); in the data active = activity change below about -30%; inconclusive = mostly about -25% to -30%;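 note: plate controls were DMSO wells for no effect and wells without enzyme for full effect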
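Human LDH5 (2 nM) was incubated with 0.06 mM NADH and 0.2 mM pyruvate for 5 min at room temperature in Tris pH 7.4. Remaining NADH was coupled through diaphorase/resazurin, and resorufin fluorescence was read at 0 and 20 min.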
TRHR ag – qHTS for Small Molecule Agonists and Allosteric Enhancers of Human TRH Receptor: Primary Screen for Agonists | TRHR cells, calcium flux fluo-8, FDSS agonist mode | AID 493084, 2011 | activation, % at 2 µM | actives 0.18% (n = 360,000); note: 0% is about no effect
Target sequence (P34981 whole entry, looked up): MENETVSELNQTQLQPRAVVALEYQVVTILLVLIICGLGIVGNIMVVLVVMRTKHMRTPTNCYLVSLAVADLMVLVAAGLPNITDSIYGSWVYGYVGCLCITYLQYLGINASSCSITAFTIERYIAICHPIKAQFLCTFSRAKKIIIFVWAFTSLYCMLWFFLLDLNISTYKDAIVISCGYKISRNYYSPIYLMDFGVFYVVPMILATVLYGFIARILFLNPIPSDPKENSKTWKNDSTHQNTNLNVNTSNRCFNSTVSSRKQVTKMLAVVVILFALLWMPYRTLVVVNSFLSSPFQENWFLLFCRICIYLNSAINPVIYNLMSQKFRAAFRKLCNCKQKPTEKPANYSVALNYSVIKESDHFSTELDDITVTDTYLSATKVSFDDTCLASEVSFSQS
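Fluo-8-loaded TRHR cells; 10 s baseline, compound added, kinetic Ca2+ fluorescence read 1/s, agonist mode.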
TRHR enhancer – qHTS for Small Molecule Agonists and Allosteric Enhancers of Human TRH Receptor: Primary Screen for Enhancers; Thyrotropin-releasing hormone receptor (Homo sapiens), P34981; TRHR cells, fluo-8 calcium fluorescence, EC20 TRH enhancement; enhancement, % at 2 µM; actives 0.66% (n = 360,000); in the data active = enhancement above about 30%; note: 0% is about no effect
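TRHR-expressing cells loaded with fluo-8 calcium dye were read kinetically (ex 480/em 530) during compound addition, then stimulated with an EC20 of TRH (10 nM final). Enhancement of the Gq-mediated intracellular calcium response was scored.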
D1 antag – Antagonist of Human D 1 Dopamine Receptor: qHTS; D(1A) dopamine receptor (Homo sapiens), P21728; HEK293 TREx D1 cells, calcium flux, dopamine EC80; active compounds read low; activity change, negative = inhibition, % at 10 µM; actives 3.2% (n = 360,000); AID 504652, 2011; in the data active = activity change below about -30%; note: % is set by controls: 0 for no effect and ±100 for the full control effect
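Using tetracycline-induced force-coupled D1 Hek293 cells and a calcium dye, signals were followed for 180 s after compound, then for 180 s after EC80 dopamine, to detect inhibitors.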
D1 ag – Allosteric Agonists of the Human D1 Dopamine Receptor: qHTS | HEK293 T-REx D1 cells, calcium flux, agonist mode | activation, % at 2 µM | actives 1% (n = 360,000) | AID 504660, 2011; note: 0% is about no effect
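Tetracycline-induced HEK293 TREx D1 cells, force-coupled to calcium signalling, were dye-loaded with a no-wash calcium kit. Compound was pin-added after a 10 s baseline. Fluorescence was read kinetically at 1 cycle/s for 180 s, with calcium rises flagged as agonism.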
* hit, by the source's call; u = inconclusive; x = no result given. Cut-off read from the data, not from the text of the source, unless noted: active = activation above about 30%; inactive = the rest.

SMILES | D1 PAM | LDHA inh | TRHR ag | TRHR enhancer | D1 antag | D1 ag
COC(=O)CN1C(=S)N(c2ccc(OC)cc2)C(=O)/C1=C/c1ccc(N2CCOCC2)cc1 | -4 | -2 | 10 | -3 | x | 33*
O=C(CN1CCCc2cc(F)c(F)cc21)Nc1cccc2nsnc12 | x | 6 | x | x | x | x
CCn1c(/C(C#N)=N/O)nc2ccccc21 | -1 | -3 | -1 | -2 | -7 | 7
CN(CCOc1ccc(Cl)cc1)CC(O)c1ccccc1 (stereo not drawn) | -5 | -18 | -2 | -10 | -6 | 33*
COc1ccccc1NC(=O)CCn1c(=S)oc2ccccc21 | -8 | -4 | -1 | 19 | 4 | 2
O=C(COC(=O)Cc1ccc(S(=O)(=O)N2CCOCC2)s1)NCCc1ccccc1 | 0 | 4 | 0 | -6 | 3 | 2
COc1ccc(C(Nc2ccccn2)c2c(NC(=O)c3ccccc3)sc(C)c2C)cc1OC (stereo not drawn) | x | 10 | x | x | x | x
Cn1c(=O)c2c(nc(SCc3cccnc3)n2Cc2ccccc2)n(C)c1=O | -7 | -12 | -1 | 10 | -41* | 0
O=C(N/N=C\C=C\c1ccc([N+](=O)[O-])o1)c1cccs1 | -7 | -30* | -1 | -3 | 5 | 7
CN(C)C(=O)COC(=O)c1cc(-c2ccc(Cl)s2)nc2ccccc12 | x | -6 | x | x | x | x
CCOC(=O)C1=NN(C(=O)c2cccc(Br)c2)C(O)(C(C)(C)C)C1 (stereo not drawn) | -10 | x | 22 | -8 | -9 | 51*
COc1ccc(CCNC(=O)C2CC(c3ccc([N+](=O)[O-])cc3)=NO2)cc1 (stereo not drawn) | -5 | -3 | 0 | 0 | -3 | 7
CCCNc1c(NC(=O)CC(=O)OCC)c(=O)oc2ccccc12 | x | -1 | x | x | x | x
CC(OC(=O)c1cc[n+]([O-])cc1)C(=O)Nc1ccc2ccccc2c1 (stereo not drawn) | x | 5 | x | x | x | x
COc1ccccc1C(=O)Nc1ccc(S(=O)(=O)NC2=NCCCCC2)cc1 | -12 | -8 | 0 | 1 | -58* | 3
Cc1ccc(C)c(NC(=O)c2cc(-c3cc(C)c(C)cc3O)n[nH]2)c1 | -2 | -4 | 4 | 5 | 0 | 6
CCOC(=O)c1c(C)oc2nc(C)nc(NCc3ccc(Cl)cc3)c12 | -5 | -3 | 2 | 8 | -4 | 3
N#C/C(=C\c1cn(CC(=O)NCc2ccco2)c2ccccc12)C(=O)N1CCCC1 | x | -2 | x | x | x | x
CCC(=O)Nc1nc2c(C)cc(NS(=O)(=O)c3cc(F)ccc3F)cc2s1 | x | 10 | x | x | x | x
CCOC(=O)NN1C(=O)c2ccccc2NC1c1ccccc1 (stereo not drawn) | 0 | -9 | -1 | 6 | -2 | 0
CC1CC(C)CN(c2ccc([N+](=O)[O-])nc2)C1 (stereo not drawn) | 0 | -13 | -1 | 2 | -9 | 0
O=C(Nc1ccc(S(=O)(=O)N2CCCC2)cc1)C1CCCN(C(=O)c2ccc(Cl)cc2)C1 (stereo not drawn) | x | -2 | x | x | x | x
COC(=O)C1=NN(C(=O)c2cccc(Br)c2)C(O)(c2ccc(Cl)cc2)C1 (stereo not drawn) | 1 | 5 | 16 | 2 | -9 | 106*
CCc1ccc(-c2cc(C)no2)cc1S(=O)(=O)NCCc1ccc(OC)c(OC)c1 | 0 | 0 | 0 | 12 | -36* | 6
CCOc1ccc(C2CC(c3c(O)c4ccccc4oc3=O)=NN2c2ccccc2)cc1OC (stereo not drawn) | 0 | 1 | 24 | -1 | 1 | 36*
SMILES | D1 PAM | LDHA inh | TRHR ag | TRHR enhancer | D1 antag | D1 ag
CC1CCN(S(=O)(=O)N2CCCC(c3nncn3C)C2)CC1 (stereo not drawn) | x | 0 | x | x | x | x
CC(NC(=O)Nc1nnc(C(F)(F)F)s1)(C(F)(F)F)C(F)(F)F | -8 | -2 | 12 | 3 | -29 | 41*
COc1ccc(C2/C(=C(\O)c3ccc4c(c3)CC(C)O4)C(=O)C(=O)N2Cc2cccnc2)c(OC)c1 (stereo not drawn) | -1 | -5 | 0 | 5 | -3 | 5
O=C(C1CCN(CCCc2ccccc2)CC1)N(CCc1ccccc1)Cc1ccccc1 | -2 | -15 | 0 | 0 | -45* | 26
O=C(CSc1n[nH]c(=O)n1Cc1ccccc1)Nc1ccc(F)c(F)c1F | -4 | -8 | -2 | 22 | 4 | 34*
Fc1ccc(Oc2ncnc3c2oc2ccccc23)cc1 | x | 6 | x | x | x | x
N#C/C(=C\c1ccc[nH]1)S(=O)(=O)c1ccccc1 | -2 | 8 | 2 | -1 | -32* | 20
N=c1c2c(-c3ccccc3)c(-c3ccccc3)n(Cc3ccco3)c2ncn1CCO | -4 | -4 | 0 | -4 | 27 | 2
CC1(c2cccc(Br)c2)NC(=O)N(CC(=O)N2CCN(C(=O)c3ccco3)CC2)C1=O (stereo not drawn) | 0 | 1 | 0 | -13 | -4 | 2
CC(=O)c1cccc(NC(=O)N2CCN(S(C)(=O)=O)CC2)c1 | -5 | 4 | 0 | 34* | -5 | 2
COc1ccccc1C1CC(=O)N(c2cccc(C(F)(F)F)c2)C2=C1C(=O)OC2 (stereo not drawn) | -3 | -3 | 10 | -9 | -1 | 2
Cc1ccc(-n2c(C)nn(-c3ncc(C(F)(F)F)cc3Cl)c2=O)cc1 | -5 | 11 | 0 | -3 | -47* | 0
COC(=O)c1ccc(Cn2cc(C(F)(F)F)ccc2=O)cc1 | -5 | -6 | 1 | -3 | -1 | 4
Cn1cnc(S(=O)(=O)N2CCN(c3cccc(C(F)(F)F)c3)CC2)c1 | -6 | -6 | 0 | 0 | -32* | 10
Cc1c(C)c2cc(Cl)c(OC(C)C(=O)NCc3ccccn3)cc2oc1=O (stereo not drawn) | x | 7 | x | x | x | x
COc1ccc(CN2CCN(Cc3ccco3)CC2)cc1OC | 9 | -34* | 1 | 9 | 10 | 0
CN(C)CCNC(=O)CN1CCN(C(C(=O)O)c2c[nH]c3cc(OCc4ccccc4)ccc23)CC1 (stereo not drawn) | x | -1 | x | x | x | x
COc1ccc(OC)c(CNc2ccc([N+](=O)[O-])cc2C)c1 | 6 | -5 | -1 | -2 | -37* | 0
CCc1c(C)sc(NC(=O)c2ccc3c(c2)OCO3)c1C(=O)OC(C)C | x | 1 | x | x | x | x
COC(=O)c1cc(-c2ccc(S(=O)(=O)N3CCCC(C)C3)cc2)c(C(F)(F)F)s1 (stereo not drawn) | -12 | 1 | 1 | -14 | -41* | 2
CC(C)c1ccccc1OCCCCCNCCO | -8 | -2 | -2 | -5 | -8 | 93*
Cc1nc2cccnc2n1-c1cccc(C(=O)N2CCN(c3cccc(Cl)c3)CC2)c1 | -4 | 1 | -1 | -4 | -32* | 5

Screening data deposited in PubChem by National Center for Advancing Translational Sciences (NCATS).
